# ± gives the standard deviation.
# Test system: MILI (PIWIL2) piRISC loaded with piRNA #1 (26 nt)
# Test: pre-steady-state target cleavage rate (min^-1); guide: piRNA #1 5'p-UGAGGUAGUAGGUUGUAUAGUAUCCA; MIWI and MILI are mouse PIWI proteins and EfPiwi is from a freshwater sponge; tags in brackets are library labels; higher = faster piRNA-guided slicing of the target
# Conditions: auxiliary factor: 500 nM mouse GTSF1
# In short: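 Sequencing of uncleaved targets, normalised to depth and to weakly complementary targets, was the readout of this Cleave-'n-Seq assay. A transcribed, DNA-blocked target RNA library (0.1 nM) was mixed with 1 nM active affinity-purified piRISC carrying one synthetic guide, with or without 500 nM GTSF1 partner protein, in HEPES–potassium acetate buffer at 33 °C for 0–8 or 0–960 min. Three trials were pooled, k3 was capped at 0.0001 min^-1, and a burst-and-steady-state fit gave the pre-steady-state cleavage rate.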
row,Sequence,pre-steady-state target cleavage rate
1,GGAGACCUUACUUUACAAGCUACUACCUCA,0.232 ± 0.013
2,GGAGACCUAACUUUACAACGUACUACCUCA,0.00988 ± 0.0052
3,GGAGACCUUUCUAUACUACCUACUACCUCA,0.0739 ± 0.011
4,GGAGACCUAUCUUACAACCUACUACCUCA,0.0336 ± 0.0082
5,GGAGUGGAUAGUAUAGAACCUACUACCUCA,0.146 ± 0.013
6,GGAGACCUAUGUAUACAAGCUACAACCUCA,0.0946 ± 0.011
7,GGAGUGCAUUCUAUACAACCUACUACCUCA,0.13 ± 0.011
8,GGAGACCUAUGUAUACAACCUACUACCUAA,0.0593 ± 0.0072
9,GGAGACCUAUGAUUACAAGCUACUUCCUCA,0.0143 ± 0.0037
10,GGAGACCUAUGUUAUCAACCUACUACCUCA,0.0125 ± 0.0029
11,GGAGACCUAUGAUAAACAACCUACUACCUCA,0.00811 ± 0.0029
12,GGAGACCUAAGUAUACAUCCUACUACCUCA,0.0911 ± 0.0089
13,GGAGACCUAUGAUAUGUUGCUACUACCUCU [g2:g11:cont:t1U],< 0.0001
14,GGAGUGGAUACAAUUCAACCUACUACCUCA,0.178 ± 0.0092
15,GGAGACCUAUGUAUACAACCUACUACGACA,0.0279 ± 0.0061
16,GGAGACCUUACUAUACAACCAACUUCCUCA,0.00396 ± 0.0024
17,GGAGACCUAUGAUUACAACCUACUACCUACA,0.00666 ± 0.0024
18,GGAGACCUAUGAAUACAAGCUACUUCCUCA,0.0166 ± 0.0043
19,GGAGACCAUACUAUACAACCUACUACGUGA,0.115 ± 0.024
20,GGAGACCUAUGUAUACAACCUGCUACCUCA,0.0059 ± 0.0023

row,Sequence,pre-steady-state target cleavage rate
1,GGAGACCUUACUAUACAACCUACUAGCUGA,0.00949 ± 0.0037
2,GGAGACCUAUCUAUACAACCUUACUACCUCA,0.00278 ± 0.0026
3,GGAGACCUAACUAUACAAGCUACUACCACA,0.309 ± 0.029
4,GGAGACCUAUGUAUACAACCUACUUCCUGA,0.00819 ± 0.0021
5,GGAGACCUAUGUAUACAACCUUCUACCUCA,0.00351 ± 0.0017
6,GGAGAGGAUACUAUACAACCUACAUGCUCA,0.00576 ± 0.003
7,GGAGACCUAUCUAUUCUACCUACUACCUCA,0.0569 ± 0.0086
8,GGAGACCUAUCUAUACAACCUACUACCUAA,0.0733 ± 0.0096
9,GGAGACCUAUCUAUAGAUCCUACUACCUCA,0.144 ± 0.017
10,GGAGUGGAAACUAUACAACCUACAACCUCA,0.0962 ± 0.023
11,GGAGACCUUACUAUACUACCUAGUACCUCA,0.035 ± 0.0072
12,GGAGACCUAUCUAAUCAACCUACUACCUCA,0.0267 ± 0.0037
13,GGAGACCUAUCUUUACAACGUACUACCUCA,0.00834 ± 0.002
14,GGAGUGGAUACUAUACAAGCUAGUACCUCA,0.0743 ± 0.014
15,GGAGACCUAUGAUAUGUUGCUUCUACCUGA,< 0.0001
16,GGAGACCUAUGAUAACAACGUACUACCUCA,0.00353 ± 0.0022
17,GGAGACCAUACUAUACUACCUACAACCUCA,0.185 ± 0.023
18,GGAGAGGAUUCUAUUCAACCUACUACCUCA,0.174 ± 0.013
19,GGAGACCAUACAAUACAACCUACUACGUCA,0.0912 ± 0.014
20,GGAGACCUUACUUAUCAACCUACUACCUCA,0.0518 ± 0.014

# Source: the supplement of paper PMC10338343
